# SMN2 splice enh – SMN2 splice variant enhancement. Potency, µM (doses to about 46.1 µM), inactives show at the top dose activity change, positive = activation, usual class: activators. 210,000 compounds, 2.8% hits. HEK293 SMN2-luciferase splicing reporter, luminescence, 30-36 h; also: % of control where 0% means no effect; nearly all actives have a fitted effect of over 55% in size
#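 HEK293 cells carry an SMN2 minigene-luciferase reporter in which exon 7 inclusion puts luciferase in frame. Cells were seeded at 2000 cells/well, attached for 10-12 hours, then exposed to compounds for 30-36 hours at 37C before ONE-Glo luminescence.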
# FLuc modulator – counter-screen for miR-21 project: firefly luciferase inhibitors or activators; P08659; purified FLuc, Km substrates, luminescence inhibition; Potency, µM (titrated, usually from 57.5 µM), inactives show top-dose activity change, negative = inhibition, actives largely listed as inhibitors; 360,000 compounds, 6.9% hits; AID 588342;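 also: plate controls were vehicle for no effect and reference inhibitor for full effect; nearly all actives have a fitted effect of over 55% in size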
# Target sequence (P08659 whole entry, looked up): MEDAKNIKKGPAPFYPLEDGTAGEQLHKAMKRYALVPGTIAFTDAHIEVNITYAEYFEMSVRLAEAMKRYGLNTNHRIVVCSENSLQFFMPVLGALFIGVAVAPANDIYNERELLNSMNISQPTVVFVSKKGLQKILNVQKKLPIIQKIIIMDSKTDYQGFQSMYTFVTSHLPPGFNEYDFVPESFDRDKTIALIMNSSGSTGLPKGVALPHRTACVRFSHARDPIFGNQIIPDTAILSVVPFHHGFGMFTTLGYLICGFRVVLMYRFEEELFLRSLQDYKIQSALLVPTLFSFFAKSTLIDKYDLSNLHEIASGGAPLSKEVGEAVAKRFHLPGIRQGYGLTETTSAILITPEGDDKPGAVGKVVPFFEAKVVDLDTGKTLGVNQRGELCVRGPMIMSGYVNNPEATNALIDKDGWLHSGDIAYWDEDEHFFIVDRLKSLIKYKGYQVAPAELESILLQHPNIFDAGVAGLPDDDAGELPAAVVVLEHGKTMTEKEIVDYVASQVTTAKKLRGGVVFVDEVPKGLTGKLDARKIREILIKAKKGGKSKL
#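 Purified P. pyralis luciferase (10nM final) with 10uM D-luciferin and 10uM ATP (Km levels) in 50mM Tris acetate pH 7.5, 10mM Mg acetate, 0.01% Tween-20, 0.05% BSA; qHTS 6-point titration, ~60 µM downward; luminescence read.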
# ELG1 repair inh – inhibitors of ELG1-dependent DNA repair in HEK293T cells; HEK293T ELG1-luciferase reporter, luminescence, 16 h; DNA damage induced by 5-fluorouridine; Potency, µM (series often up to 46.1 µM), for the others: at the top dose activity change, negative = inhibition, hits mostly inhibitors; 330,000 compounds, 2.3% hits; AID 504467; also: % is scaled to controls: 0 for no effect and ±100 for the full control effect; nearly all actives have a fitted effect of over 55% in size
#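 Luminescence from the luciferase reporter, measured 30 min after ONE-Glo reagent at room temperature, was the read-out. Beforehand, 2,000 cells per well were exposed for 16 hr at 37 °C to 5-fluorouridine together with compound or vehicle.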
# ELG1 genotox – induces genotoxicity in HEK293T cells with luciferase-tagged ELG1. AID 504466. 330,000 compounds, 1.3% hits. HEK293T ELG1-luciferase reporter, luminescence, 16 h. Potency, µM (titrated, usually from 46 µM), for the others: at the highest dose activity change, positive = activation, most hits filed as activators; also: % of control where 0% means no effect; nearly all actives have a fitted effect of over 60% in size
#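 DMSO vehicle served as control against compound-treated ELG1-luciferase HEK293T cells; exposure lasted 16 hr at 37 °C and 5% CO2, followed by ONE-Glo luminescence detection after 30 min.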
# NPC1 prom act – activates the NPC1 promoter; Huh7 NPC1 promoter luciferase reporter, 24 h; Potency, µM (series often up to 9.22 µM), inactives show top-dose activation, usual class: activators; 320,000 compounds, 2.4% hits; AID 485313; also: % of control where 0% means no effect; nearly all actives have a fitted effect of over 60% in size
#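 Stably transfected Huh7 (NPC1 promoter→luciferase), 1500 cells/well in Opti-MEM + 10% FBS, 2 h settle, then compound 24 h at 37 °C. Luminescence after 10 min with Amplite reagent.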
# Rab9 promoter act – activates the Rab9 promoter. Potency, µM (doses to about 9.22 µM), for inactives: at the top dose activation, negative = inhibition, most hits filed as activators. AID 485297. 320,000 compounds, 2.8% hits. Huh7 Rab9 promoter-luciferase reporter, luminescence, 24 h; also: % of control where 0% means no effect; nearly all actives have a fitted effect of over 60% in size
#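 Luciferase signal after 10 min detection reagent at ambient indicates Rab9 promoter upregulation; stably transfected Huh7 cells were treated 24 h with compound in DMSO at 37 °C, 5% CO2.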
# The depositor's hits bear a star; ? = inconclusive; . = not tested or not shown; [ ] = remark or other dose. Hits are enriched below; roughly 9.3% of the tested compounds scored in any of these assays. Calls follow the shape of the dose curve; as a rule, active = well fitted curve in the direction sought with a large enough effect; inconclusive = small, poorly fitted or top-dose-only effect, or another doubt; inactive = no such curve, though single readings can be large; an effect the other way counts as inactive or inconclusive. Potency is read from the fitted curve at half-maximal effect.
SMILES,SMN2 splice enh,FLuc modulator,ELG1 repair inh,ELG1 genotox,NPC1 prom act,Rab9 promoter act
O=C(Nc1cccc(C(F)(F)F)c1)c1ccc2snnc2c1,1%,-2%,.,.,.,.
COc1ccc(-c2cc(-c3ccc(Cl)cc3)n[nH]2)c(O)c1,.,6µM*,?,?,1.8µM*,2.5µM*
CC(=O)c1c(C)[nH]c(C(=O)OCc2ccccc2)c1C,?,15µM*,?,18µM*,?,?
Clc1ccccc1Cc1noc(CN2CCN(Cc3ccccn3)CC2)n1,4%,3%,3%,-1%,-2%,-4%
Cc1ccc(NC(=O)/C=C/c2ccc(Cl)cc2)nc1,28%,?,12%,6%,6%,?
C=CCONC(=O)Cc1ccccc1,.,.,25%,-3%,.,.
O=C(Nc1ccccc1)Nc1ncc([N+](=O)[O-])s1,4µM*,1.5µM*,?,?,?,?
Cc1nc2c(s1)sc1ccccc12,-6%,24µM*,?,13%,12%,7%
Cc1ccc(NC(=O)c2cccc(S(=O)(=O)N(C)c3ccccc3)c2)cc1S(=O)(=O)N1CCOCC1,-37%,-1%,13µM*,-4%,-1%,-10%
C=C1SC(Nc2c(C)cccc2C)=NC12CCCCC2,.,1%,-1%,-13%,-9%,-8%
CCC(C)c1ccc(NC(=O)C2CCCN(c3ncccn3)C2)cc1 (configuration not stated),8%,15µM*,10%,-1%,4%,1%
COc1cccc(C(=O)N(c2ccccc2)C2C=CS(=O)(=O)C2)c1 (configuration not stated),1%,3%,4%,-6%,-3%,0%
CCOc1ccccc1N(CC(=O)Nc1ccccc1C(=O)N1CCOCC1)S(C)(=O)=O,.,0%,?,-7%,-1%,-4%
S=C(Nc1ccccc1)N1CCN(C/C=C/c2ccccc2)CC1,.,0%,?,-5%,-8%,-13%
O=C(N/N=C/c1cc(Br)c(O)c(Br)c1)c1cccc(C(F)(F)F)c1,-23%,?,-1%,2%,1%,-3%
CCn1ccc(C(=O)Oc2ccc(C(C)C)cc2)n1,1%,2.7µM*,26%,?,0%,-3%
O=C(O)c1ccc(/C=C/C(=O)c2ccc3c(c2)OCCCO3)cc1,.,0.076µM*,?,?,?,?
CCCn1c2ccccc2c2cnn(CC(=O)NCCc3ccc(S(N)(=O)=O)cc3)c(=O)c21,.,-3%,.,.,.,.
COc1ccc(Nc2ncnc3ccccc23)c(OC)c1,-33%,?,-7%,6%,-8%,-2%
O=C(c1cnn2c(C(F)F)cc(-c3ccccc3)nc12)N1CCc2ccccc21,-7%,-1%,?,-7%,-17%,-6%
O=c1cc(-c2ccccc2)[nH]n1-c1nc2ccccc2[nH]1,3%,19µM*,?,?,4%,-2%
COc1ccc(NC(=O)/C(C#N)=C/c2ccc(Br)o2)cc1,?,-11%,?,2%,10%,18%
COc1ccc(C(=O)NC(Cc2c[nH]c3ccccc23)C(=O)O)cc1 (configuration not stated),.,19µM*,8%,-2%,-11%,-2%
Cc1ccnc(NC(=O)c2sc3cc(Cl)ccc3c2Cl)c1,6.3µM*,0.6µM*,?,2.9µM*,0.13µM*,0.63µM*
COc1ccc(NC(=O)NC23CC4CC(CC(C4)C2)C3)cc1OC,-26%,?,8%,-2%,2%,1%
SMILES,SMN2 splice enh,FLuc modulator,ELG1 repair inh,ELG1 genotox,NPC1 prom act,Rab9 promoter act
Cc1cc(C(=O)CSc2n[nH]c(-c3ccccc3F)n2)c(C)n1Cc1cccs1,-8%,17µM*,4%,-5%,0%,-5%
CCN(C(=O)CSc1nc(-c2ccc(C(C)C)cc2)no1)c1ccccc1,.,9.5µM*,.,.,.,.
CC(NCc1ccc(S(N)(=O)=O)cc1)C(=O)Nc1ccc([N+](=O)[O-])cc1Cl (configuration not stated),-5%,-3%,23µM*,-2%,-1%,0%
c1ccc2c(c1)[nH]c1c(NCC3CCCO3)ncnc12 (configuration not stated),.,-1%,15µM*,-10%,-3%,2%
O=C(CSc1nc2ccccc2nc1Cc1ccccc1)NCc1ccccc1Cl,.,-1%,.,.,.,.
CN1C(=O)/C(=N/OC(=O)c2ccccc2)c2ccccc21,-8%,7.6µM*,?,0%,-5%,-3%
CCOc1ccc(C(C)=O)cc1COc1cccnc1[N+](=O)[O-],.,-1%,-19%,-32%,-35%,-33%
COC(=O)c1sccc1NC(=O)Nc1cccc(C(C)=O)c1,.,7.6µM*,4%,1%,2%,1%
CN(C)CCCNc1cc(-c2ccccc2)nc2cc(-c3cccc(F)c3)nn12,.,0%,?,23%,1%,1%
Cc1ccc(C(=O)N2CCc3ccccc32)o1,7.9µM*,9.5µM*,?,?,2.2µM*,1.6µM*
C/C(=N\NC(=O)c1cccc(Br)c1)c1cccnc1,.,-17%,18%,8%,13%,22%
O=C(c1cc(COc2ccc(F)cc2Cl)on1)N1CC2C[C@@H]3CC1C[C@H](C2)C3,.,6.7µM*,?,9.2µM*,3.2µM*,2.5µM*
COc1ccccc1Cn1c(=S)[nH]c2cc(C(=O)NCCN(C)C)ccc2c1=O,.,2%,-2%,0%,-7%,4%
Cc1cc(C(=O)NC(Cc2ccccc2)C(=O)O)c(C)o1 (configuration not stated),.,-1%,-11%,-1%,-4%,-2%
O=C(O)c1ccccc1/C=N/NC(=O)c1cc(-c2ccco2)nc2ccccc12,.,0.95µM*,0%,-2%,-5%,14%
Cc1ccc2c(c1C)NC(=O)C21N2CCCC2C(C(=O)c2ccc3ccccc3c2)C12C(=O)Nc1ccccc12 (configuration not stated),.,9.5µM*,-7%,-8%,0%,12%
Cc1cnc(NC(=O)CSc2nnc(-c3ccccc3)o2)s1,10µM*,-8%,?,?,3.5µM*,2µM*
Cc1ccc(C(=O)CSC2=C(C#N)C(c3ccco3)C3=C(CCCC3=O)N2)cc1 (configuration not stated),19%,-18%,6.5µM*,-1%,-26%,-4%
COc1ccc(Nc2cc(C)nc(N)n2)cc1,.,?,?,13%,22%,?
CC(C)Cn1c(N)c(C(=O)COC(=O)c2cc(C3CC3)nc3ccccc23)c(=O)n(C)c1=O,-35%,-1%,23µM*,-5%,-5%,-1%
O=C1c2ccccc2CCc2ccc(Br)cc21,.,?,29%,5%,0%,-2%

# From PubChem
